High-throughput results (PubChem BioAssay)
Shown are actives, neighbours in structure and some others; about 21% of the full set was active somewhere.
Pf growth 96h – P. falciparum growth inhibition at 96 hour, primary screen for plastid delayed-death inhibitors; Potency, µM (highest dose often 28.7 µM), actives largely listed as inhibitors; 320,000 tested, 6.9% active; P. falciparum luciferase reporter growth, 96 h
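Delayed-death screen, second-generation endpoint: infected erythrocytes, 2% hematocrit, 0.05% parasitemia final; 96 hours at 37 C, 5% CO2; luciferase detection reagent; luminescence decrease equals reduced growth.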
Cycloheximide cs – counter-screen for Shiga toxin inhibitors: cycloheximide protein synthesis inhibition. cell reporter, cycloheximide protein synthesis inhibition counterscreen. max response, %. 300,000 tested, 12% active. AID 2314; in the data active means max response mostly above about 13%, no sharp cut-off; inactive means mostly below about 14%; further: read at 38.3 µM for the half of the compounds with a filed dose
Pf growth 48h – inhibits P. falciparum growth in the first generation, 48 h | P. falciparum luciferase growth in erythrocytes, 48 h | Potency, µM (doses to about 28.7 µM), most hits filed as inhibitors | 310,000 tested, 5.9% active
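Here the parasites carry a stable luciferase gene and grow inside erythrocytes in Albumax-based RPMI medium with compound for one erythrocytic cycle. Activity is scored as loss of luminescent signal.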
Shiga toxin inh – inhibitors of Shiga toxin in Vero cells; Vero cells, Shiga toxin protein synthesis inhibition reporter; inhibition, % at 38.7 µM; 290,000 tested, 9.2% active; AID 2315; in the data active means inhibition mostly above about 28%, no sharp cut-off; inactive means mostly below about 43%
Numbers stand for hits; [ ] = remark or other dose. Unless noted, the call rests on the fitted dose curve; in most records, active means well fitted inhibition curve with a large enough effect; inconclusive means small, poorly fitted or top-dose-only effect, or another doubt; inactive means no such curve, though single readings can be large or run the other way.

How did CCc1ccc(C(=O)CSc2n[nH]c(-c3ccncc3)n2)cc1 do in these assays?
Pf growth 96h: 5.2µM; Cycloheximide cs: inactive; Shiga toxin inh: inactive

What do the screens show for `O=C(O)CN1C(=O)COc2ccc(S(=O)(=O)N3CCCCCC3)cc21`?
Pf growth 96h: inconclusive; Cycloheximide cs: inactive; Pf growth 48h: inactive; Shiga toxin inh: inactive

What do the screens show for `CC(C)Cc1nnc(NC(=O)CCC(=O)NC2CCCCC2)s1`?
Pf growth 96h: inconclusive; Cycloheximide cs: inactive; Pf growth 48h: inactive; Shiga toxin inh: inactive

Results for COc1ccc(NC(=O)c2cccc3cccnc23)cc1S(N)(=O)=O ?
Pf growth 96h: inactive; Cycloheximide cs: inactive; Pf growth 48h: inactive; Shiga toxin inh: inactive

What do the screens show for `COc1ccc(-n2nc(C(=O)NCC(=O)N3CCN(c4ccccc4F)CC3)c3ccccc3c2=O)cc1OC`?
Pf growth 96h: inconclusive; Cycloheximide cs: 25; Pf growth 48h: inconclusive; Shiga toxin inh: inactive

How did CCNC(=S)N(CCc1c(C)[nH]c2ccccc12)Cc1cccnc1 do in these assays?
Pf growth 96h: inactive; Cycloheximide cs: inactive; Shiga toxin inh: inactive

Results for CNCCCOc1cc(C)cc(C)c1C ?
Pf growth 96h: inconclusive; Cycloheximide cs: inactive; Pf growth 48h: inactive; Shiga toxin inh: inactive

How did Cc1ccc(-c2cc(C)nc3ncnn23)cc1 do in these assays?
Pf growth 96h: 12µM; Cycloheximide cs: inactive; Shiga toxin inh: inactive

Results for Cn1c(=O)c2c(Nc3ccc(F)cc3)cc(=O)n(-c3ccccc3)c2n(C)c1=O ?
Pf growth 96h: inconclusive; Cycloheximide cs: inactive; Pf growth 48h: 2.3µM; Shiga toxin inh: inactive

How did c1ccc2c(-c3cc(C4CCNCC4)[nH]n3)cccc2c1 do in these assays?
Pf growth 96h: inactive; Cycloheximide cs: inactive; Pf growth 48h: inactive; Shiga toxin inh: inactive

What do the screens show for `COc1cccc(NC(=O)Nc2cccnc2)c1`?
Pf growth 96h: inactive; Cycloheximide cs: 13.8; Pf growth 48h: inactive; Shiga toxin inh: inactive

What do the screens show for `O=C(Nc1ccc(C(F)(F)F)cc1)C(Cc1ccccc1)n1cccc1` (stereo not drawn)?
Cycloheximide cs: inactive; Shiga toxin inh: inactive

What do the screens show for `Cc1cc(NC(=O)c2ccc(F)c(S(=O)(=O)N3CCCCC3)c2)no1`?
Pf growth 96h: inconclusive; Cycloheximide cs: inactive; Pf growth 48h: inconclusive; Shiga toxin inh: inactive

How did CC(Oc1cc2oc(=O)c3c(c2cc1Cl)CCC3)C(=O)NCc1ccccn1 (stereo not drawn) do in these assays?
Pf growth 96h: inactive; Cycloheximide cs: inactive; Pf growth 48h: inactive; Shiga toxin inh: inactive

What do the screens show for `Cc1cccc(/C=N/NC(=O)C(C)Nc2cccc3ccccc23)n1` (stereo not drawn)?
Pf growth 96h: inactive; Cycloheximide cs: 16.2; Shiga toxin inh: inactive

What do the screens show for `COCCn1c(=NC(C)=O)sc2cc([N+](=O)[O-])ccc21`?
Pf growth 96h: inactive; Cycloheximide cs: inactive; Pf growth 48h: inactive; Shiga toxin inh: inactive

What do the screens show for `COCCc1ncc(CN2CCCCC2C(=O)Nc2ccc(Oc3ccccc3)nc2)cn1` (stereo not drawn)?
Pf growth 96h: inactive; Cycloheximide cs: inactive; Pf growth 48h: inactive; Shiga toxin inh: inactive

What do the screens show for `Cc1ccc(C)c(NC(=S)N2CCCCCC2)c1`?
Pf growth 96h: inconclusive; Cycloheximide cs: inactive; Pf growth 48h: inactive; Shiga toxin inh: inactive

What do the screens show for `CN(C)c1ccc(/C=N/n2c(-c3cccnc3)n[nH]c2=S)cc1`?
Pf growth 96h: inactive; Cycloheximide cs: inactive; Pf growth 48h: inactive; Shiga toxin inh: inactive

Results for O=C(Nc1cccc2cccnc12)c1ccc(Br)cc1Br ?
Pf growth 96h: inactive; Cycloheximide cs: inactive; Pf growth 48h: inactive

What do the screens show for `Cc1cc(C)c(C#N)c(SCc2ccc(F)cc2)n1`?
Pf growth 96h: inactive; Cycloheximide cs: inactive; Pf growth 48h: inconclusive; Shiga toxin inh: inactive

What do the screens show for `CCOc1cc(/C=N/NC(=O)c2cccc([N+](=O)[O-])c2)ccc1OS(=O)(=O)c1ccccc1`?
Pf growth 96h: inconclusive; Cycloheximide cs: inactive; Pf growth 48h: 12µM; Shiga toxin inh: inactive

How did O=C(CSc1nnc(NC(=O)c2c(F)cccc2Cl)s1)Nc1ccccc1F do in these assays?
Pf growth 96h: inactive; Cycloheximide cs: 8.3; Pf growth 48h: inactive; Shiga toxin inh: inactive

What do the screens show for `COc1ccc(C2=Nn3c(nnc3-c3ccc(OC)cc3)SC2)cc1`?
Cycloheximide cs: inactive; Pf growth 48h: 10.4µM; Shiga toxin inh: inactive

What do the screens show for `CC1CCN(Cc2ccc(NC(=O)CC3Oc4ccccc4NC3=O)cc2)CC1` (stereo not drawn)?
Pf growth 96h: inactive; Cycloheximide cs: inactive; Shiga toxin inh: inactive

Results for COc1ccc2nc(Nc3nc(CSc4nnc(C)s4)cc(=O)[nH]3)nc(C)c2c1 ?
Pf growth 96h: inconclusive; Cycloheximide cs: inactive; Pf growth 48h: inconclusive; Shiga toxin inh: inactive

Results for O=C(Nc1cccc(F)c1)c1ccco1 ?
Pf growth 96h: inactive; Cycloheximide cs: 29; Pf growth 48h: inactive; Shiga toxin inh: 42

How did O=C(CCc1ccccc1)Nc1ccccc1C(=O)NCc1ccco1 do in these assays?
Pf growth 96h: 13µM; Cycloheximide cs: inactive; Pf growth 48h: inconclusive; Shiga toxin inh: inactive

Results for S=C(NCCCN1CCOCC1)Nc1cccc(-c2nnc3n2CCCCC3)c1 ?
Pf growth 96h: inconclusive; Cycloheximide cs: inactive; Pf growth 48h: inactive; Shiga toxin inh: inactive

What do the screens show for `O=C(NCCC1=CCCCC1)c1c(O)nc2ccccn2c1=O`?
Pf growth 96h: inactive; Cycloheximide cs: inactive; Pf growth 48h: inconclusive; Shiga toxin inh: inactive

How did CC(=O)Oc1cccc(/C=C2\C=C(c3ccc(C)cc3)OC2=O)c1 do in these assays?
Pf growth 96h: inactive; Cycloheximide cs: 17.2; Pf growth 48h: inactive; Shiga toxin inh: inactive

Results for COc1cc(/C=N/Nc2ccccn2)cc(OC)c1O ?
Pf growth 96h: inactive; Cycloheximide cs: 25; Pf growth 48h: inactive; Shiga toxin inh: 63

What do the screens show for `COc1ccc(-c2c([C@H]3[C@H]4C=CC[C@@H](C)[C@@H]4C(=O)N3Cc3ccccc3)ccc3ccccc23)cc1OC`?
Pf growth 96h: 2.94µM; Cycloheximide cs: inactive; Pf growth 48h: 2.33µM; Shiga toxin inh: inactive

What do the screens show for `O=C(Nc1nc2c(s1)CCCC2)c1cccs1`?
Pf growth 96h: inactive; Cycloheximide cs: 27; Pf growth 48h: inactive; Shiga toxin inh: inactive

What do the screens show for `CCc1ccc(NC(=O)N2CCC(c3ccccc3)C2)cc1` (stereo not drawn)?
Pf growth 96h: inactive; Cycloheximide cs: 38.8; Pf growth 48h: inactive; Shiga toxin inh: 107.6

What do the screens show for `CN(Cc1ccccc1)C(=O)CSc1n[nH]c(N)n1`?
Pf growth 96h: inactive; Cycloheximide cs: inactive; Pf growth 48h: inactive; Shiga toxin inh: inactive

What do the screens show for `O=c1c2ccccc2nnn1CSc1ccccc1F`?
Pf growth 96h: inactive; Cycloheximide cs: 63.1; Pf growth 48h: inactive; Shiga toxin inh: 55.3

What do the screens show for `Cc1ccc2[nH]c(=O)c(-c3noc(CC(C)C)n3)cc2c1`?
Pf growth 96h: 5.2µM; Cycloheximide cs: inactive; Pf growth 48h: 9.3µM; Shiga toxin inh: inactive

Results for COc1cc2ccccc2cc1C(=O)Nc1ccc(Cc2ccncc2)cc1 ?
Pf growth 96h: 4.1µM; Cycloheximide cs: inactive; Shiga toxin inh: inactive
